Source: PubChem BioAssay
Pf Dd2 growth = P. falciparum Dd2 growth inhibition | 94,000 tested, 2.3% active | SYBR Green, 72 h; stronger effect = lower value | activity change, % at 10 µM | AID 1159554; in the data active = activity change below about -80%; inconclusive = no clear call, values can overlap the other calls
C diff growth = inhibitors of Clostridium difficile growth; 86,000 tested, 0.25% active; growth activity, negative = inhibition, % at 16 µg/mL (by protocol); Clostridium difficile clinical isolate growth, OD600, 24 h; stronger effect = lower value;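 active = mean growth activity at or below -80% and every replicate also at or below -80%; inconclusive = mean at or below -80% but some replicate above -80%; inactive = mean growth activity above -80%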
T cruzi growth = blocks T. cruzi growth in NIH3T3 culture | T. cruzi beta-gal in NIH3T3, GalScreen luminescence, 90 h | inhibition, % at 8.34 µM | 77,000 tested, 5.9% active | AID 624255;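 active = mean inhibition above about 93%, with at least 55% of replicates each passing it, limit read from the data, passing the limit was not always enough; inconclusive = only one of those two conditions holds; inactive = neither condition holds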
Of the large screens only hits and unclear results are named; the others gave an inactive call. Sampled rows, rich in hits. Any-hit rate of the full collection: about 6.7%.

C[C@H](CO)N1C[C@H](C)[C@H](CN(C)C(=O)Cc2ccccc2)OCc2cn(nn2)CCCC1=O	none
COc1ccc(NC(=O)N2CC(=O)N3[C@@H](CO)[C@H](c4ccc(C5=CCCC5)cc4)[C@@H]3C2)cc1	none (no result: T cruzi growth)
OC[C@H]1[C@@H](c2ccc(C3=CCCC3)cc2)[C@@H]2CN(CCC(F)(F)F)CCCCN12	none
C[C@H]1CN([C@@H](C)CO)S(=O)(=O)c2ccc(-c3ccccc3F)cc2O[C@@H]1CN(C)S(C)(=O)=O	none
COc1ccc2c3c(n(C)c2c1)[C@H](CO)N(CC1CC1)CC31CN(C(=O)c2ccc3c(c2)OCO3)C1	Pf Dd2 growth -89 (no result: T cruzi growth)
O=S(=O)(N[C@H]1CC[C@@H](CCn2cc(-c3cccnc3)nn2)O[C@H]1CO)c1ccccc1	none
COc1ccc(S(=O)(=O)N(C)C[C@@H]2Oc3c(NS(=O)(=O)c4cn(C)cn4)cccc3C(=O)N([C@H](C)CO)C[C@@H]2C)cc1	none
CNC[C@@H]1Oc2ccc(NS(=O)(=O)c3cn(C)cn3)cc2CC(=O)N([C@H](C)CO)C[C@@H]1C	T cruzi growth 98
O=C(C1CCCC1)N1C[C@H]2[C@@H](c3ccccc31)[C@@H](CO)N2C(=O)Cc1ccccn1	none
CC(C)NC(=O)Nc1ccc2c(c1)C(=O)N([C@H](C)CO)C[C@@H](C)[C@@H](CN(C)Cc1ccc3c(c1)OCO3)OCCCC[C@@H](C)O2	none
Cc1noc(C)c1NC(=O)Nc1ccc2c(c1)CC(=O)N([C@H](C)CO)C[C@@H](C)[C@H](CN(C)C(=O)Nc1c(C)noc1C)O2	none
CCc1cnc(N2[C@H](CO)[C@H](c3ccccc3)[C@@H]2C#N)s1	none
C[C@@H]1CN([C@H](C)CO)C(=O)c2cccc(NC(=O)c3nc4ccccc4s3)c2O[C@@H]1CN(C)Cc1ccc(C(=O)Nc2ccccc2N)cc1	Pf Dd2 growth -88 (no result: C diff growth)
COc1ccc(S(=O)(=O)Nc2ccc3c(c2)C(=O)N([C@@H](C)CO)C[C@H](C)[C@@H](CN(C)C(=O)Nc2cccc4ccccc24)OCCCC[C@H](C)O3)cc1	none
COc1ccc(NC(=O)Nc2ccc3c(c2)C(=O)N([C@@H](C)CO)C[C@H](C)[C@H](CN(C)S(=O)(=O)c2ccc(OC)cc2)OCCCC[C@@H](C)O3)cc1	Pf Dd2 growth -88
COc1ccc(NC(=O)Nc2ccc3c(c2)CC(=O)N([C@H](C)CO)C[C@H](C)[C@@H](CN(C)CC2CCCCC2)O3)cc1	Pf Dd2 growth -86
Fc1ccccc1-c1ccc(C2[C@@H]3CN(Cc4ccccc4)C[C@H]2N3)cc1 (some centres undefined)	C diff growth -98.3 (no result: T cruzi growth)
COc1ccc(S(=O)(=O)Nc2ccc3c(c2)C(=O)N([C@@H](C)CO)C[C@H](C)[C@H](CN(C)C(=O)Nc2cccc4ccccc24)OCCCC[C@H](C)O3)cc1	Pf Dd2 growth -86.2 (no result: C diff growth)
Cc1ccc(S(=O)(=O)N2C[C@@H](O)COC[C@@H]3O[C@@H](CC(=O)N[C@@H]4CCN(Cc5ccccc5)C4)CC[C@H]32)cc1	none (no result: C diff growth)
COc1cccc(S(=O)(=O)Nc2ccc3c(c2)C(=O)N(C)C[C@@H](OC)[C@@H](C)CN(Cc2ccccc2F)[C@@H](C)CO3)c1	none (no result: C diff growth, T cruzi growth)
COc1cc(CN2[C@@H]3CNC[C@H]2C3c2ccc(-c3ccc(C)cc3)cc2)cc(OC)c1 (some centres undefined)	none (no result: T cruzi growth)
C[C@@H]1CCCCO[C@H](CN(C)C(=O)Nc2ccc(F)cc2)[C@H](C)CN([C@H](C)CO)C(=O)c2cc(NS(=O)(=O)c3ccc(F)cc3)ccc2O1	Pf Dd2 growth -87
C[C@@H]1CN([C@H](C)CO)C(=O)CCCn2cc(nn2)CO[C@@H]1CN(C)S(=O)(=O)c1ccc2ccccc2c1	none (no result: C diff growth)
O=C(C[C@@H]1CC[C@H]2[C@@H](COC[C@H](O)CN2C(=O)Nc2cccc(Cl)c2)O1)N1CCCCC1	none
COc1ccc(S(=O)(=O)N(C)C[C@H]2OCCCC[C@@H](C)Oc3ccc(NC(=O)Nc4ccc5c(c4)OCO5)cc3C(=O)N([C@@H](C)CO)C[C@H]2C)cc1	Pf Dd2 growth -85
COc1ccc(S(=O)(=O)N(C)C[C@H]2OCCCC[C@@H](C)Oc3ccc(NS(=O)(=O)c4ccccc4)cc3C(=O)N([C@@H](C)CO)C[C@@H]2C)cc1	none (no result: Pf Dd2 growth)
COc1cccc(CNC(=O)[C@H]2[C@H](CO)[C@H]3Cn4c(cccc4=O)[C@@H]2N3C(=O)C2CCCC2)c1	Pf Dd2 growth -81.5 (no result: T cruzi growth)
C[C@@H](O)C#Cc1ccc2c(c1)O[C@H](CN(C)Cc1ccccn1)[C@@H](C)CN([C@@H](C)CO)S2(=O)=O	none
C[C@H](CO)N1C[C@H](C)[C@H](CN(C)C(=O)NC2CCCCC2)Oc2ncc(/C=C/c3ccccc3)cc2C1=O	none (no result: T cruzi growth)
CC(C)NC(=O)N(C)C[C@H]1OCCCC[C@H](C)Oc2ccc(NC(=O)Nc3ccccc3)cc2C(=O)N([C@H](C)CO)C[C@@H]1C	none
C[C@@H]1CN([C@@H](C)CO)C(=O)c2cc(NC(=O)Nc3ccc(C(F)(F)F)cc3)ccc2O[C@@H](C)CCCCO[C@@H]1CN(C)C(=O)Nc1ccc2c(c1)OCO2	none (no result: T cruzi growth)
C[C@@H]1CCCCO[C@H](CN(C)C(=O)Nc2ccc(C(F)(F)F)cc2)[C@@H](C)CN([C@H](C)CO)C(=O)c2cc(NS(=O)(=O)c3ccccc3)ccc2O1	none
C[C@H](CO)N1C[C@H](C)[C@H](CN(C)Cc2ccc(C(=O)Nc3ccccc3N)cc2)Oc2ccc(NC(=O)Nc3ccc4c(c3)OCO4)cc2C1=O	none
CO[C@H]1CN(C)C(=O)c2cc(NC(=O)Nc3ccc(Cl)c(Cl)c3)ccc2OC[C@H](C)NC[C@H]1C	Pf Dd2 growth -84, C diff growth -99
Cc1cccc(S(=O)(=O)N(C)C[C@@H]2OCc3ccccc3-c3c(n(C)c4ccccc34)C(=O)N([C@@H](C)CO)C[C@H]2C)c1	Pf Dd2 growth -81.5 (no result: C diff growth)
C[C@@H]1CCCCO[C@H](CN(C)Cc2ccc(Cl)c(Cl)c2)[C@@H](C)CN([C@@H](C)CO)C(=O)c2cc(NC(=O)Nc3ccc(C(F)(F)F)cc3)ccc2O1	Pf Dd2 growth -86
CO[C@@H]1CN(C)C(=O)c2ccc(NC(=O)C3CCCCC3)cc2OC[C@H](C)N(Cc2nccs2)C[C@H]1C	none (no result: Pf Dd2 growth, C diff growth)
COc1ccc(NC(=O)N2CCCCN3[C@H](CO)[C@H](c4ccc(C#Cc5ccccc5)cc4)[C@@H]3C2)cc1	Pf Dd2 growth -84
CCCNC(=O)N1[C@H](CO)[C@@H](c2ccccc2-c2ccc(C)cc2)[C@@H]1C#N	none (no result: T cruzi growth)
O=C(C[C@@H]1CC[C@H]2[C@@H](COC[C@@H](O)CN2Cc2ccc(Oc3ccccc3)cc2)O1)N1CCc2ccccc2C1	none
CCCNC(=O)N1CCC2(CC1)CN(S(C)(=O)=O)[C@H](CO)c1c2c2ccc(OC)cc2n1C	Pf Dd2 growth -83 (no result: T cruzi growth)
C[C@@H]1CCCCO[C@H](CN(C)Cc2ccccc2)[C@@H](C)CN([C@H](C)CO)C(=O)c2cc(NC(=O)NC3CCCCC3)ccc2O1	none
COc1ccc(NC(=O)N(C)C[C@@H]2Oc3ccc(NS(=O)(=O)c4ccc(C)cc4)cc3C(=O)N([C@H](C)CO)C[C@@H]2C)cc1	none (no result: C diff growth)
C/C=C/c1ccc([C@H]2[C@@H](CO)N(CC3CCCC3)[C@@H]2CNC(=O)NC(C)C)cc1	Pf Dd2 growth -94 (no result: T cruzi growth)
CC(C)NC(=O)N(C)C[C@@H]1Oc2ccc(NS(=O)(=O)c3ccc(F)cc3)cc2CC(=O)N([C@@H](C)CO)C[C@H]1C	none
CC(C)(C)[S@@](=O)N1Cc2cc(C(=O)NC3CCCCC3)nc(-c3cccc(Br)c3)c2[C@H]1CCO	none (no result: Pf Dd2 growth)
Cc1ccccc1S(=O)(=O)NCC[C@H]1CC[C@@H](NC(=O)C2CCCCC2)[C@H](CO)O1	none
